# hgDAF-12 ag: activates the H. glycines DAF-12 receptor ligand-binding domain | HEK293 GAL4-hgDAF12 UAS-luciferase reporter, agonist luminescence; normalized to butyrate control | activation, % at 6.8 µM | 370,000 compounds, 1.8% hits;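 active = activation above a cutoff set at the mean of all screened compounds plus 3 SD, cut at about 10% in these data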;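 note: 0% = DMSO wells and 100% = sodium butyrate wells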
# DAX1 inh-1: NR0B1 (DAX1) inhibition | P51843 | HEK293 Gal4-DAX1 luciferase reporter, luminescence | inhibition, % at 6.75 µM | 340,000 compounds, 0.99% hits;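 active = inhibition above the mean over all tested compounds plus 3 SD, cut at about 4.2% in these data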;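 note: 0% = DAX1-transfected cells with DMSO and 100% = empty-vector control cells with DMSO; inhibition shows as a rise in luminescence from relieved DAX1 repression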
# Target sequence (P51843 207-470 limits assumed): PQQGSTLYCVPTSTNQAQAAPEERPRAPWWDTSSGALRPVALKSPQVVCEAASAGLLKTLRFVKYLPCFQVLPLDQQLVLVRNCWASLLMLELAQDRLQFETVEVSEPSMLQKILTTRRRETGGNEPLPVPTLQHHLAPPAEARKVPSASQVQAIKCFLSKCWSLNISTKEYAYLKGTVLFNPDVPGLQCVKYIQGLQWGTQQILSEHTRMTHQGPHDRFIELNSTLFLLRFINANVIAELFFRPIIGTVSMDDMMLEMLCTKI
# DAX1 inh-2: DAX1 (NR0B1) inhibition, primary screen; HEK293T StAR-luciferase reporter, SF-1/DAX-1 repression relief; inhibition, % at 6.8 µM; 370,000 compounds, 1.1% hits; AID 652010;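 active = inhibition above the mean over all tested compounds plus 3 SD, cut at about 3.6% in these data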;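 note: 0% = DAX-1 cells with DMSO and 100% = cells lacking DAX-1 with DMSO; higher inhibition means more luminescence from relief of DAX-1 repression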
# hcDAF-12 act: H. contortus DAF-12 activation, primary screen; HEK293 hcDAF-12 lit1-tk-luc reporter, luminescence; 0% DMSO, 100% Δ7-dafachronic acid; 370,000 compounds, 1.4% hits; activation, % at 6.8 µM;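 active = activation above the mean of all tested compounds plus 3 SD, cut at about 5.5% in these data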;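 note: 100% = response to 3 µM Δ7-dafachronic acid high control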
# ssDAF12 agonist: activates DAF-12 receptor from parasite S. stercoralis. activation, % at 6.8 µM. 370,000 compounds, 1% hits. HEK293 ssDAF-12/GRIP1 lit1-tk-luc reporter, luminescence; % of 3 µM dafachronic acid response;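 active = activation above the mean over all tested compounds plus 3 SD, cut at about 0.9% in these data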;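 note: 0% = DMSO-only wells and 100% = 3 µM delta7-dafachronic acid wells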
# Starred values were filed as active, the others as inactive; x = not tested or not shown. An excerpt weighted towards active compounds, which were near 4.1% of everything screened.
SMILES,hgDAF-12 ag,DAX1 inh-1,DAX1 inh-2,hcDAF-12 act,ssDAF12 agonist
COc1cccc(/C=C(/C#N)c2nc3ccccc3[nH]2)c1OC(C)C(=O)O (stereo unspecified),5.3,7.0*,1.1,4.4,1.0*
COc1ccc(OCc2cccc(C(=O)O)c2)cc1,5.4,-6.3,1.0,5.8*,0.2
CC(C)C(NC(=O)CN1C(=O)c2ccccc2S1(=O)=O)C(C)C,2.2,5.0*,-0.1,-0.7,-1.1
CCCC1CCC2(CC1)CCC2OC(=O)Nc1ccccc1C (stereo unspecified),5.2,x,x,-0.1,-1.3
COc1ccc(-c2[nH]ncc2CN2CCN(Cc3cccs3)CC2)cc1F,-1.4,7.8*,-0.1,0.4,-1.3
COC(=O)c1c(C)c[nH]c1C,1.8,5.3*,0.5,-0.9,-1.2
N#Cc1ccccc1NC(=S)NC(=O)C1CCC1,-0.8,4.3*,0.2,-0.9,-1.1
CC(C)C(=O)NNS(=O)(=O)c1ccccc1,1.4,-0.6,-0.2,-0.8,-1.3
Cc1ccc(NC(=O)C2CC3CCC2C3)c(C)c1 (stereo unspecified),8.6,x,x,-2.6,-0.1
Cc1cc(C)nc(NS(=O)(=O)c2ccc(NC(=O)c3ccc(O)cc3O)cc2)n1,0.5,0.8,0.0,5.7*,0.2
O=C(N[C@@H]1CCCc2c1cnn2-c1ccc(F)cc1F)c1ccccn1,-2.0,x,x,-3.9,-2.0
O=C(NCCSSCCNC(=O)c1ccccc1)c1ccccc1,4.4,-0.9,-0.7,-1.9,-1.6
CCNC(=O)Nc1nc2ccccc2s1,13.2*,1.5,1.6,0.4,-0.4
COc1ccc(CCNC(=O)c2cc(COc3c(F)cccc3F)on2)c(OC)c1,2.6,0.8,1.6,0.0,-0.7
COCC1CCN(C(=O)CCc2nnc(CCCCc3ccccc3)o2)CC1,-2.3,-0.9,-0.3,-1.6,-1.7
Cc1n[nH]c(C)c1CCC(=O)N/N=C/c1c[nH]c2ccccc12,0.8,1.1,1.0,6.1*,2.1*
CCSc1ccccc1C(=O)Nc1nncs1,1.9,0.1,0.1,-0.9,-1.2
Clc1ccc(OCCn2ccnc2)c(Cl)c1,0.7,8.9*,-0.1,-1.5,-2.1
C#CCCN([C@@H](CC(C)C)C(=O)OC)S(=O)(=O)c1ccc(F)cc1Br,-2.9,x,-1.8,-0.2,-1.5
CCCn1c2ccccc2c2nc3ccccc3nc21,0.9,1.0,-0.4,-1.6,-1.5
Cc1cccc(Cn2cc(COC(=O)NCCc3c[nH]c4ccccc34)nn2)c1,1.3,x,-1.0,-0.8,-0.9
c1ccc(-c2nc(-c3ccncc3)no2)cc1,7.6,3.2,0.5,1.8,-0.8
Nc1ccc2nc(Cc3ccccc3)[nH]c2c1,-3.3,4.6*,-0.2,1.0,-1.4
COCc1cc(=O)[nH]c(Cc2c(Cl)cccc2Cl)n1,-0.9,0.2,-0.6,3.6,-1.4
c1cnc2c(C3NCCc4c3[nH]c3ccccc43)cccc2c1 (stereo unspecified),x,5.0*,x,x,x
SMILES,hgDAF-12 ag,DAX1 inh-1,DAX1 inh-2,hcDAF-12 act,ssDAF12 agonist
CC(=O)Nc1ccc(-c2csc(Nc3cccc(C)n3)n2)cc1,11.3*,2.7,2.5,0.9,-0.4
O=C(Nc1nc2ccccc2[nH]1)c1ccc([N+](=O)[O-])cc1,9.3,1.4,1.8,4.2,-0.6
O=C(CSc1ccc(Cl)cc1)Nc1ccc(N2CCN(c3ccccc3)CC2)c(F)c1,2.7,-0.2,0.3,-1.1,-1.4
c1ccc(OCc2nnc(-c3ccccc3)o2)cc1,8.0,1.3,2.7,0.5,-1.1
CN(C(=O)c1ccccc1OCC(=O)Nc1ccc(Br)cc1)c1ccccc1,3.8,x,-1.5,-2.8,1.0*
CCC(C)(C(=O)NC1CCCCC1)N(C(=O)c1ccccn1)c1ccccc1 (stereo unspecified),0.6,-0.3,-0.6,1.5,-1.0
COc1ccccc1N/C=C(\C#N)c1nc2ccccc2[nH]1,1.4,-0.1,-0.4,4.8,1.2*
O=C(COc1ccccc1Cl)Nc1cc(Cl)ccc1O,5.6,4.9*,0.6,5.7*,1.6*
Nc1[nH]c(C(=O)c2ccccc2)c(-c2cccc3ccccc23)c1C(=O)c1cccs1,3.5,x,0.9,3.5,0.0
C/C(=N\Nc1ccc([N+](=O)[O-])cc1)c1ccc(N)cc1,5.0,1.6,1.1,1.5,0.0
Fc1ccc(/C=C\c2nccc3c2[nH]c2ccccc23)cc1,8.8,-0.5,0.7,5.6*,-0.4
C/C(=N\NC(=O)C(O)c1ccccc1)c1ccc(Cl)cc1 (stereo unspecified),-1.0,1.6,0.6,-0.9,1.4*
COc1ccc(N(CC(O)Cn2cnc3ccccc32)S(=O)(=O)c2ccc(C)cc2)cc1 (stereo unspecified),-2.5,0.1,0.4,2.1,-1.1
Cc1cccc(NC(=O)COc2ccc3c(c2)CCC3)n1,6.5,1.4,3.8*,2.4,-0.6
O=C(OCCCN1CCC2(CCC(c3ccccc3)CC2)C1=O)c1ccccc1 (stereo unspecified),3.7,x,-0.4,-0.8,-1.3
CCOC(=O)C1=CCN(S(=O)(=O)c2ccc(Br)cc2)C1c1cccc(Br)c1 (stereo unspecified),-0.9,x,-1.3,-1.3,-1.5
O=C(COC(=O)CCCC1=NS(=O)(=O)c2ccccc2N1)Nc1ccc(Br)cc1,-2.1,-0.6,4.1*,-1.9,-1.3
COc1ccc(Oc2ccc(/C=N/NC(=O)c3cccnc3)cc2[N+](=O)[O-])cc1,1.7,4.6*,-0.3,-2.3,-1.6
O=C(CCSc1ccccc1)N1CCN(c2ccccc2)CC1,12.0*,2.6,2.8,2.5,-0.1
CCOC(=O)[C@]12CCCCC/C=C\1N(Cc1ccc(OC)cc1)C(=O)[C@H]2CC(=O)NCc1ccc(OC)c(OC)c1,-0.9,x,-0.3,-1.8,-1.9
O=C(CN1CCN(c2nc(-c3ccccc3)cs2)CC1)Nc1ccc(F)cc1F,-1.0,x,-1.3,-2.7,-1.3
O=C(Nc1nc2cc3c(cc2s1)OCCO3)c1ccncc1,8.3,3.0,3.4,0.3,-1.2
C[C@@H]1CN([C@@H](C)CO)C(=O)CCCn2cc(nn2)CO[C@H]1CN(C)C(=O)C1CC1,1.6,x,-0.4,3.3,-0.6
C[C@H](CO)N1C[C@H](C)[C@@H](CN(C)Cc2ccncc2)Oc2c(NS(=O)(=O)c3ccc(F)cc3)cccc2C1=O,1.6,2.5,0.8,0.1,-0.5

# Screening results as filed in PubChem.
